Screening data: PubChem BioAssay, several laboratories
PfHsp40 rescue – compounds rescuing yeast from Plasmodium falciparum HSP40 toxicity; 340,000 compounds, 0.68% hits; S. cerevisiae expressing PfHsp40, growth rescue, ATP luminescence; growth rescue, % at 12.5 µM; AID 504582; in the data active means growth rescue above about 28%, passing the limit was not always enough;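 further: yeast W303a lacking pdr1 and pdr3 grown in galactose medium; growth measured after three days at 30 °C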
Yp Topo-I inh – blocks Yersinia pestis topoisomerase I activity; Y. pestis Topo-I cleavage product accumulation, plate reader; activity, % at 10 µM; 360,000 compounds, 0.064% hits; AID 504884; in the data active means activity above about 50%, passing the limit was not always enough
BioA inh-1 – inhibitors of Mycobacterium tuberculosis BioA enzyme. purified M. tuberculosis BioA enzyme, plate reader. inhibition, % at 9.99 µM. 360,000 compounds, 0.096% hits; in the data active means inhibition above about 40%
BH1578 lux ind – induces V. cholerae light production without autoinducers; activation, % at 18.7 µM; 350,000 compounds, 0.16% hits; V. cholerae BH1578 lux reporter, luminescence, 6 h; in the data active means activation mostly above about 9.7%, no sharp cut-off
TcdB GH inh – TcdB glycohydrolase inhibition; TcdB glycohydrolase enzymatic assay, plate reader; inhibition, % at 9.99 µM; AID 652162; 350,000 compounds, 0.24% hits; P18177; in the data active means inhibition above about 10%
DUSP3 inh – blocks human VHR1 dual specificity phosphatase; inhibition, % at 13.3 µM; 290,000 compounds, 0.52% hits; recombinant VHR phosphatase, pNPP absorbance; in the data active means inhibition above about 50%
Target sequence (P51452 whole entry, looked up): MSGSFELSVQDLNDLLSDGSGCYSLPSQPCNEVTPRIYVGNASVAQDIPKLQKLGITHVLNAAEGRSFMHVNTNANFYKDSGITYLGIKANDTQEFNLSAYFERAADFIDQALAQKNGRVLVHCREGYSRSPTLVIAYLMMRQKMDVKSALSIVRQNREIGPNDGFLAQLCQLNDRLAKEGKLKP
BioA inh-2 – Mtb BioA enzyme inhibition; shares compounds with BioA inh-1; max activity, %; 310 tested, under 10 active; purified BioA enzyme, plate reader, dose response; AID 651679;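 further: top concentration of the dilution series was 10 µM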
Target sequence (P9WQ81 whole entry, looked up): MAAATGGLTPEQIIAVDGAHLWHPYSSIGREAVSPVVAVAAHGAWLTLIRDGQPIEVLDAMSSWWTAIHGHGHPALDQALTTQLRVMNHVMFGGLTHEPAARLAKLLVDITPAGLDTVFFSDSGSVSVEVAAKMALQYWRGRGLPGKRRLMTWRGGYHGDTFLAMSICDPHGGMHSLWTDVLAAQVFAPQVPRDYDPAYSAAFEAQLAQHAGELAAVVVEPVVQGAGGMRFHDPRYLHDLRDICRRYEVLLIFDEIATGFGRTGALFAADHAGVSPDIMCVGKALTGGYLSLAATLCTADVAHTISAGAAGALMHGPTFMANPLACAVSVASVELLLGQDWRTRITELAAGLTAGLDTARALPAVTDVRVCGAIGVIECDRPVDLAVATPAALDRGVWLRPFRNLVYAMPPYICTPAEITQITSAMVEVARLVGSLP
HepG2 cytotox – HepG2 viability loss | HepG2 cytotoxicity, plate reader | max activity, % | shares compounds with BioA inh-1 | 310 tested, under 10 active | AID 651898
NIH3T3 tox 5 – cytotoxicity in NIH3T3 cells; shares compounds with BioA inh-1; plate reader; activity change, negative = cytotoxicity, % at 26 µM; 310 tested, under 10 active; AID 651900
Hits are given with their value; . = inactive; ? = inconclusive; / = no result given. An excerpt weighted towards active compounds, which were near 1.2% of everything screened. Unless noted, how the calls were made is not given here.

SMILES | PfHsp40 rescue | Yp Topo-I inh | BioA inh-1 | BH1578 lux ind | TcdB GH inh | DUSP3 inh | BioA inh-2 | HepG2 cytotox | NIH3T3 tox 5
O=C(NNC(=S)Nc1cccc(C(F)(F)F)c1)c1ccccc1Cl | ? | . | . | . | . | . | / | / | /
COc1ccc2c(c1OC)C(=O)OC2Nc1nc2ccccc2s1 (stereo not drawn) | . | . | . | . | . | . | / | / | /
O=C(O)CN1C(=O)/C(=C\c2cc(Br)ccc2OCc2ccc([N+](=O)[O-])cc2)SC1=S | . | . | 62 | . | . | . | . | ? | ?
COc1ccc(Cl)cc1NC(=O)Cn1nnc(C(=O)NCCc2ccc(OC)c(OC)c2)c1N | . | . | . | . | . | . | / | / | /
CCOC(=O)c1sc(N(C)C)nc1-c1ccccc1 | . | . | . | . | / | . | / | / | /
COC(=O)c1c(C(=O)OC)c(-c2ccccc2)n2c1CS(=O)C2 (stereo not drawn) | . | . | 73 | . | / | . | . | . | .
CCCCCC/C=N/Nc1nnc(Cc2ccc(OC)c(OC)c2)c(=O)[nH]1 | . | . | . | . | . | . | / | / | /
COc1ccc(Nc2c(-c3ccc(OC)cc3)nc3cnccn23)cc1 | . | . | 46 | . | . | . | . | . | .
COC(=O)c1c(C(=O)OC)c(-c2ccc(OC)cc2)n2c1CS(=O)C2 (stereo not drawn) | . | . | . | . | . | . | / | / | /
COc1ccc(Cc2c(-c3ccc(OC)c(OC)c3)nc3ccc(C)cn23)c(C)c1 | / | / | 79 | / | . | / | . | . | .
Cc1ccc(NC(=O)N2CCc3ccccc32)cc1C | . | . | / | . | . | . | / | / | /
CCOC(=O)C1=C(C)Nc2sc(C(=O)c3ccc(OC)cc3)c(N)c2C1c1ccc(C(=O)OC)cc1 (stereo not drawn) | . | . | . | . | . | . | / | / | /
O=S(=O)(c1ccccc1)N1CC[C@@H]2[C@H]1c1cc(Br)ccc1N[C@@H]2CO | / | / | . | / | . | / | / | / | /
COC(=O)C1=C(C)Nc2sc(C(N)=O)c(N)c2C1c1ccncc1 (stereo not drawn) | . | . | 76 | . | . | . | . | . | .
Cc1cc2ccccn2c1C(=O)c1ccncc1 | . | . | . | . | / | . | / | / | /
CC(Oc1ccc2ccc(=O)oc2c1)C(=O)N1CCOCC1 (stereo not drawn) | . | . | 66 | . | . | / | . | . | .
COc1ccc(NC(=O)c2cnc(C)cn2)cc1-n1cnnn1 | . | . | 51 | . | / | . | . | . | .
C/C=C/c1ccc2c(c1)O[C@@H](CN(C)C(=O)Cc1cccnc1)[C@H](C)CN([C@H](C)CO)S2(=O)=O | / | / | 56 | / | . | / | . | . | .
Cn1cnc(S(=O)(=O)N[C@@H]2CC[C@@H](CC(=O)Nc3ccc(-c4ccccc4)cc3)O[C@H]2CO)c1 | / | / | . | / | . | / | / | / | /
O=C(Nc1ncc2c(n1)CC(c1cccc(Cl)c1)CC2=O)c1ccco1 (stereo not drawn) | . | . | 61 | . | . | . | . | . | .
CCOC(=O)C1CCN(C(=O)Nc2ccc3snnc3c2)CC1 | . | . | 72 | . | . | . | . | . | .
Cn1c(N)c(C(=O)COC(=O)c2ccc(F)cc2Cl)c(=O)n(C)c1=O | . | . | . | . | . | / | / | / | /
Cc1c(C(N)=O)sc(N)c1C(=O)OC(C)C | . | . | 92 | . | / | . | . | . | .
COc1ccc(NC2CCCN(C(=O)c3ccc(C(C)=O)s3)C2)cc1 (stereo not drawn) | . | . | 84 | . | . | . | . | . | .
CNC(=O)C[C@H]1CC[C@@H]2[C@H](COC[C@@H](O)CN2C(=O)Nc2ccc(Cl)c(Cl)c2)O1 | / | / | 83 | / | . | / | . | . | .
SMILES | PfHsp40 rescue | Yp Topo-I inh | BioA inh-1 | BH1578 lux ind | TcdB GH inh | DUSP3 inh | BioA inh-2 | HepG2 cytotox | NIH3T3 tox 5
O=C(N/N=C/c1cc(Br)ccc1O)Nc1ccccc1 | . | . | . | . | / | . | / | / | /
COc1ccc(-c2cc(NC=O)c3ncc(-c4cccc(C(=O)N(C)C)c4)n3c2)cn1 | / | . | 42 | . | . | / | . | . | .
Cc1ccc(NC(=O)CSc2nc(=O)n(CCCN3CCOCC3)c3c2CCCC3)cc1F | . | . | 47 | . | . | / | . | . | .
CCNS(=O)(=O)c1ccc(NC(=O)c2cc(C(F)(F)F)nn2C)cc1 | . | . | . | / | / | . | / | / | /
O=C(Nc1ncc2c(n1)CC(c1ccccc1)CC2=O)c1ccco1 (stereo not drawn) | . | . | 98 | . | . | . | . | . | .
COc1ccc(C)c2sc(N(CCN(C)C)C(=O)/C=C/c3cccs3)nc12 | . | . | . | . | . | . | / | / | /
O=C(Nc1ccc(F)c(F)c1)c1ccc(-n2cncn2)c([N+](=O)[O-])c1 | . | . | 79 | . | . | / | . | . | .
C/C=C/c1ccc2c(c1)O[C@@H](CN(C)C(=O)c1ccc3c(c1)OCO3)[C@@H](C)CN([C@@H](C)CO)S2(=O)=O | / | / | 46 | / | . | / | . | . | .
O=C(C[C@@H]1C[C@@H]2c3cc(NC(=O)c4cccnc4)ccc3O[C@@H]2[C@@H](CO)O1)NCCc1ccccc1 | / | / | 41 | / | . | / | . | . | .
Cc1cccc(C2c3[nH]c4ccccc4c3CCN2C(=O)CN2CCOC2=O)n1 (stereo not drawn) | . | . | 52 | . | . | . | . | . | .
COc1ccc(Cn2c(CO)cnc2SCC(=O)Nc2cc(C)on2)cc1 | . | . | . | . | . | . | / | / | /
CC(OC(=O)c1ccc(Cl)c(S(N)(=O)=O)c1)C(=O)NCC1CCCCC1 (stereo not drawn) | . | . | . | . | . | / | / | / | /
Cc1cccc(-c2ccc3c(c2)C2CC3CCN2)c1 (stereo not drawn) | . | . | 56 | . | . | / | . | . | .
Cc1cccc2nc(COc3ccc4ccccc4c3Br)cn12 | . | . | / | . | . | . | / | / | /
NC(=O)C1CCN(C(=O)C(Cc2ccccc2)NC(=O)c2ccccc2)CC1 (stereo not drawn) | . | . | . | . | . | / | / | / | /
COC(=O)C[C@@H]1C[C@@H]2c3cc(NC(=O)c4cccnc4)ccc3O[C@@H]2[C@@H](CO)O1 | / | / | 51 | / | . | / | . | . | .
Cc1ccc(OCc2cc(C(=O)N3CCCCCCC3)no2)cc1C | . | . | . | . | . | . | / | / | /
O=C(O)CCS(=O)(=O)c1nc(-c2cccs2)cc(C(F)(F)F)n1 | . | . | 57 | . | . | . | . | . | .
CC1(C)S[C@@H]2[C@H](NC(=O)C(C(=O)O)c3ccccc3)C(=O)N2[C@H]1C(=O)O (stereo partly drawn) | . | . | . | . | / | . | / | / | /
CSc1c[n+]2c(n1C)CCC2 | . | . | . | . | / | . | / | / | /
Oc1ccc(CN2CCN(Cc3ccccc3)CC2)c2cccnc12 | . | . | . | . | / | / | / | / | /
